# Screens: PubChem BioAssay, Johns Hopkins Ion Channel Center
# Rows were chosen to be rich in hits. Some 1.6% of all compounds tested hit in one or more screens of this group.
# KCNQ2 pot: KCNQ2 (rat) channel potentiation. B-score at 10 µM. O88943. 310,000 tested, 0.54% active. AID 2239. CHO-K1 KCNQ2, FluxOR thallium flux fluorescence; active compounds read high;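 active = fluorescence ratio B-score at least 3 SD of library B-scores, with initial fluorescence B-score within 3 of them, cut at about 5.3 in these data; same plate scores as AID 2156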;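 note: B-score of peak minus minimum over baseline fluorescence ratio after K+ and Tl+ stimulus; positive B-score means potentiation of KCNQ2 with more thallium influx and brighter signal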
# KCNQ2 inh: KCNQ2 (rat) channel inhibition; O88943; CHO-K1 KCNQ2, FluxOR thallium flux, 20 min; active compounds read low; B-score at 10 µM; 310,000 tested, 1.1% active; AID 2156;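 active = fluorescence ratio B-score at most minus 3 library SDs, with starting brightness B-score within 2 library SDs, cut at about -5.5 in these data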
# Kir21 confirm: confirmation of mouse Kir2.1 potassium channel inhibitors. Tl flux remaining, % of negative control (active compounds read low), % at 10 µM. Kir2.1-expressing cells, FluxOR thallium flux fluorescence; active compounds read low. AID 2032. shares compounds with KCNQ2 pot. 2,300 tested, 41% active;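 active = Primary-screen hit whose thallium flux fell at least 3 control SD below untreated wells in both duplicates, with normal baseline fluorescence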;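 note: 0% = blank wells without stimulus and 100% = stimulated no-compound controls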
# HEK293 ctr: alters thallium flux in parental HEK293 cells, Kir2.1 counter-screen; shares compounds with KCNQ2 pot; FluxOR thallium flux fluorescence; 0% = unstimulated blank wells; FluxOR signal as % of negative control (100 = no effect), % at 10 µM; 2,300 tested, 19% active; AID 2105;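 active = dye signal at least 3 control SD above or below untreated wells in both duplicates, raw fluorescence within 3, either direction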;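 note: percent is based on the flux ratio of peak minus minimum fluorescence over baseline F0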
# CHO-K1 ctr: parental CHO-K1 activity in KCNQ2 potentiator counter-screen. shares compounds with KCNQ2 pot. parental CHO-K1 cells, FluxOR thallium flux fluorescence; zero = vehicle mean+3SD, 100% = vehicle-minus-blank window. activity increase over 3SD of controls, % at 10 µM. 1,200 tested, 43% active. AID 2282;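 active = signal rise of at least 3 SD above the untreated control mean, in both duplicate wells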;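 note: counter screen of KCNQ2 potentiator hits so any rise reflects channel-independent effects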
# KCNQ1 sel pot: human KCNQ1 counter-target activity of KCNQ2 potentiators. shares compounds with KCNQ2 pot. CHO KCNQ1 stable, FluxOR thallium flux fluorescence; beyond 3SD, as % of vehicle-control signal. activation over 3SD threshold, % at 10 µM. 1,200 tested, 28% active;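 active = fluorescence ratio rise of at least 3 SD of vehicle wells above their mean, in both replicate wells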;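 note: 0% = vehicle mean plus 3 SD and 100% = vehicle minus unstimulated blank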
# KCNQ2 pot conf: rat KCNQ2 channel potentiator confirmation; shares compounds with KCNQ2 pot; CHO-KCNQ2 cells, FluxOR thallium flux fluorescence; potentiation, less the hit threshold, % at 10 µM; 1,200 tested, 68% active; AID 2287;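 active = fluorescence ratio rising 3 SD or more over the vehicle control mean in both replicates, plus primary screen hit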;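 note: peak minus minimum thallium fluorescence divided by baseline after K/Tl stimulus; 0% = vehicle mean plus 3 SD and 100% = vehicle minus unstimulated blank difference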
# Kir2-1 sel: selectivity of KCNQ2 potentiators: effect on mouse Kir2.1 | shares compounds with KCNQ2 pot | HEK293 Kir2.1, FluxOR thallium flux fluorescence | activity over 3SD threshold, % at 10 µM | 1,200 tested, 2% active;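 active = fluorescence ratio rise of at least 3 SD above the vehicle-control mean, seen in both replicates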;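 note: 0% = vehicle mean plus 3 SD and 100% = vehicle minus no-stimulus blank window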
# KCNQ2 W236L pot: rat KCNQ2 W236L mutant potentiation by KCNQ2 potentiators; CHO KCNQ2-W236L, automated patch clamp current; AID 2558; 940 tested, 10% active; shares compounds with KCNQ2 pot; current increase over 3SD of negative controls (%), active compounds read high, % at 25 µM;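 active = current increase at least 3 SD of the untreated controls above them in both duplicate recordings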
# Target sequence (O88943 whole entry W236L, looked up): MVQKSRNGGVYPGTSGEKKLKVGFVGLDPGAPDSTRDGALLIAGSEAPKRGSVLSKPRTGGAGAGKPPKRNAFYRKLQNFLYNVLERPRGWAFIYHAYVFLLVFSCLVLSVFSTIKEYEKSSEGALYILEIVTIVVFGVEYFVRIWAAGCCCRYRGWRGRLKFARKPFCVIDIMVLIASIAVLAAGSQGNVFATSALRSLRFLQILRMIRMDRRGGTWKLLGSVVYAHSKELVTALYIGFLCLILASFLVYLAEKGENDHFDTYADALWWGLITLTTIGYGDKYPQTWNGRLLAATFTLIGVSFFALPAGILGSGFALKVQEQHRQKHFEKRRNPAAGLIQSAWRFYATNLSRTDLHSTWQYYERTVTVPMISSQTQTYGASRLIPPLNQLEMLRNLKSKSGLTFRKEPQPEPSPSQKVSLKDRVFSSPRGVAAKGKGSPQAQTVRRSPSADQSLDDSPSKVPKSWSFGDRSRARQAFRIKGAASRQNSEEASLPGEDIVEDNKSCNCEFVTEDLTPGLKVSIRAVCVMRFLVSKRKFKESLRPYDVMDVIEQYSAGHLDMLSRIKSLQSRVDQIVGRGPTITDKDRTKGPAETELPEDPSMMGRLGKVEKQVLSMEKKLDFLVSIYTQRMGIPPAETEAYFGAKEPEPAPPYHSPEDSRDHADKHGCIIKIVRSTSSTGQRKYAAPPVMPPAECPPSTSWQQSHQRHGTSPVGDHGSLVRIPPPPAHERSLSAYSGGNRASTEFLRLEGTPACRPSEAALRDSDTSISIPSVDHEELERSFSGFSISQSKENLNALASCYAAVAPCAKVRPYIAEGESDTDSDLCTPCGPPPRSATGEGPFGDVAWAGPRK
# The depositor's hits bear a star; i = inactive; / = not tested or not shown.
SMILES,KCNQ2 pot,KCNQ2 inh,Kir21 confirm,HEK293 ctr,others
Cc1cccc(-c2cc(C(=O)N/N=C/c3cccnc3)c3ccccc3n2)c1,/,i,/,/,
COc1ccc(C(=O)OCCc2sc[n+](CC(=O)c3ccccc3)c2C)cc1,1.46,i,/,/,
COc1ccc(C(=O)COC(=O)C2CCC(=O)N2)cc1 (configuration not stated),/,i,/,/,
COc1ccc(CNCCC(c2ccc(F)cc2)c2ccc(OC(C)C)cc2)cc1OC (configuration not stated),/,i,44.5%*,i,
Cc1cc(S(=O)(=O)Nc2ccc3ccccc3c2)c(C)s1,0.87,i,/,/,
O=C(NCc1ccccc1)c1ccc(NC(=O)C2CCCO2)cc1 (configuration not stated),/,i,/,/,
CCc1ccc(Nc2cc(C)nc3ncnn23)cc1,1.43,i,/,/,
CC(NC(=O)/C=C/c1ccc(Br)cc1)c1ccccc1 (configuration not stated),4.22,i,/,/,
O=c1c2cc(Br)ccc2nc(-c2ccc([N+](=O)[O-])cc2)n1O,9.81*,i,i,383.0%*,CHO-K1 ctr=-3.7;KCNQ1 sel pot=64.6*;KCNQ2 pot conf=50.6*;Kir2-1 sel=-19.3;KCNQ2 W236L pot=i
COc1ccc(CCN(C)C(=O)c2ccc(COc3ccccc3)o2)cc1OC,/,i,56.0%*,i,
CCN(CC)CCCNC(=O)c1cc(Nc2ccc(OC)cc2)nc2ccccc12,/,i,/,/,
COc1ccc(OC)c(CCNC(=O)CCCc2nnc3n(C)c(=O)c4sccc4n23)c1,0.95,i,/,/,
O=C(Nc1ccccc1)Nc1cccc(C(F)(F)F)c1,/,i,/,/,
CCOC(=O)N1c2ccccc2Sc2ccccc21,/,i,/,/,
O=C(CCS(=O)(=O)Cc1ccccc1F)NCCc1ccc(Cl)cc1,/,i,/,/,
O=C(CCNC(=O)c1ccc(Br)cc1)OCc1ccccc1Cl,/,i,/,/,
c1ccc(-c2ccc(OCCCNC3CCCC3)cc2)cc1,/,i,42.5%*,i,
Cc1ccccc1CN(C)CC(=O)NC(C)CCc1ccccc1 (configuration not stated),-6.6,-6.6*,34.5%*,i,
CCn1c(C(=O)N2CCCC(C(=O)O)C2)cc2sccc21 (configuration not stated),0.84,i,/,/,
O=c1onc(-c2ccccc2Cl)n1-c1ccccc1Cl,1.47,i,/,/,
CC(C)c1ccc(NC(=O)C2CC3CCC2C3)cc1 (configuration not stated),25.9*,i,i,i,CHO-K1 ctr=29.6*;KCNQ1 sel pot=-12.4;KCNQ2 pot conf=66.5*;Kir2-1 sel=-22.9;KCNQ2 W236L pot=i
Cc1ccccc1N1CCN(C2CCCN(C(=O)CCN3CCCO3)C2)CC1 (configuration not stated),1.83,i,/,/,
Cc1cccc(OCc2nnc(SCC(=O)N3CCCC3)o2)c1,/,i,/,/,
Fc1cccc(-c2cc3nc4c(c(NCc5ccco5)n3n2)CCCC4)c1,/,i,/,/,
COC(=O)c1sc(NC(=S)NC(=O)c2ccccc2C)nc1C,12.2*,i,i,302.0%*,CHO-K1 ctr=-4.0;KCNQ1 sel pot=32.6*;KCNQ2 pot conf=46.6*;Kir2-1 sel=-37.0;KCNQ2 W236L pot=i
CCC(C)c1ccc(OCCCCN2CCOCC2)cc1 (configuration not stated),/,i,/,/,
O=C(Nc1cccc2ccccc12)N1N=CCC1c1ccccc1 (configuration not stated),/,i,/,/,
Cc1nc(NCCCO)c(C#N)c2c1COC(C)(C)C2,/,i,/,/,
O=C(COC(=O)C1=COCCO1)NC(=O)c1ccc(OC(F)F)cc1,1.1,i,/,/,
CCC(=O)N(CCC(c1ccco1)C(C)C)Cc1ccccc1 (configuration not stated),/,i,50.0%*,68.5%*,
